PubChem BioAssay

The compounds below were run against Pro-neuregulin-1, membrane-bound isoform (Homo sapiens) (UniProt Q02297) (assay: small molecules binding neuregulin-1 protein – biochemical, small-molecule microarray, fluorescence 635/667, psychiatric disease protein project, primary screen (AID 1075;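 further: score combines 667 nm spot fluorescence with signal to noise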)). Details: NRG1 binding, 635 nm fluorescence, higher = more signal.
Sequence of Pro-neuregulin-1, membrane-bound isoform (Homo sapiens) (Q02297 whole entry, looked up, canonical isoform): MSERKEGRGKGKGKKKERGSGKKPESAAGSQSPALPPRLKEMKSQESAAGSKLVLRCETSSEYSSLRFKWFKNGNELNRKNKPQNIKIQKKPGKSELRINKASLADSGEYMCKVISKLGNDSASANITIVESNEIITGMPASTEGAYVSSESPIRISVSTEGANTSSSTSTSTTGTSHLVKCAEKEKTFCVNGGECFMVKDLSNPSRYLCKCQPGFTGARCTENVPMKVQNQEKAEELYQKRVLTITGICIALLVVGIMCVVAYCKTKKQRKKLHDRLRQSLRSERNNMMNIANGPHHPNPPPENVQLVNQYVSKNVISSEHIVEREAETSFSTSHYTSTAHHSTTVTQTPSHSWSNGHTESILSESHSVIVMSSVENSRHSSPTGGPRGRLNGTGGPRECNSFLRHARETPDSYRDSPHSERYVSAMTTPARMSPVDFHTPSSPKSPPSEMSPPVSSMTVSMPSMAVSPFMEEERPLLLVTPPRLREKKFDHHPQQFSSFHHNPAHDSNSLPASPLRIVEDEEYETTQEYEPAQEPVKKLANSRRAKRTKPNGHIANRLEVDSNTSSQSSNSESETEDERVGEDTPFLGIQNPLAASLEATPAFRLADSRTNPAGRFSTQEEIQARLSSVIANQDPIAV

Compound | composite z-score
COC(=O)[C@@]1(Cc2ccc(OC)cc2)[C@H]2c3cc(C(=O)N4CCCC4)n(CCc4ccc(O)c(OC)c4)c3C[C@H]2CN1C(=O)c1ccccc1 | 1.2
O=C1N(CCS(=O)(=O)c2ccccc2)Cc2ccccc2C[C@@]12COC(c1ccc(OCCCO)cc1)=N2 | 1.02
CC(C)C[C@H]1NC(=O)[C@H](C)NC(=O)[C@@]23C(=O)N[C@@H](Cc4ccccc4)C2[C@H](C)[C@@]2(C)O[C@H]2C3/C=C/C/C=C\CNC1=O (stereo partly specified) | 0.0659
COc1ccc([Si](C)(C)[C@H]2[C@H](CC(=O)N3CCC[C@H]3CO)O[C@@]3(C(=O)N(Cc4ccc(N5C(=O)c6cccc7cccc5c67)cc4)c4ccccc43)[C@@H]2C)cc1 | 0.916
COc1cccc(C)c1NC(=O)O[C@H]1[C@H](OC(=O)Nc2ccccc2)[C@H](OC(=O)Nc2ccccc2)[C@@H](OC)O[C@@H]1CO | 1.64
C=CCC(OC(C)=O)[C@@H]1[C@@H](N(Cc2ccc(-c3ccccc3)cc2)C(=O)c2cccc3ccccc23)c2cc(OCCCO)ccc2N1C(=O)c1ccc2ccccc2n1 (stereo partly specified) | 0.152
O=C1O[C@H](c2ccccc2)[C@H](c2ccccc2)N2[C@H]1[C@@H](C(=O)N1CCN(c3ncccn3)CC1)[C@]1(C(=O)Nc3ccc(C#CCCO)cc31)[C@H]2c1ccc(OCCO)cc1 | 0.826
COC(=O)[C@@]1(Cc2ccccc2N=[N+]=[N-])N=C(c2ccc(OCCCO)cc2)O[C@H]1c1ccccc1 | 1.5

What follows are compounds tested on Neuregulin-1 EGF-like domain (assay: small molecules binding NRG1 EGF domain – biochemical, small-molecule microarray, 635 nm fluorescence, primary screen (AID 1081;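 further: binding of the protein to compounds printed on small-molecule microarray slides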)). Details: higher = more signal.

Compound | composite z-score
COCC(=C=CC[C@@H](O)c1ccccc1OCCO)C[C@@H](O)c1ccccn1 | 1.2
COc1ccc([Si](C)(C)[C@H]2[C@H](CCO)O[C@@]3(C(=O)N(Cc4cccc(N5CCOC5=O)c4)c4ccccc43)[C@@H]2C)cc1 | 0.783
COC(=O)C(CC#Cc1ccc2c(c1)[C@]1(C(=O)N2)[C@H](C(=O)N2CCc3cc(OC)c(OC)cc3C2)[C@H]2C(=O)O[C@H](c3ccccc3)[C@H](c3ccccc3)N2[C@@H]1c1ccc(O)cc1)C(=O)OC | 1.35
COc1ccc([Si](C)(C)[C@H]2[C@H](CCn3cc(CCO)nn3)O[C@@]3(C(=O)N(Cc4cccc(N5C(=O)c6cccc7cccc5c67)c4)c4ccccc43)[C@@H]2C)cc1 | 0.862
C[C@H]1ON(c2ccccc2)[C@@H](c2ccccc2)[C@@H]1C(=O)N1C(=O)OC[C@@H]1c1ccccc1 | 0.656
COc1ccc(C#Cc2ccc3c(c2)[C@]2(C(=O)N3)[C@H](C(=O)O)[C@H]3C(=O)O[C@H](c4ccccc4)[C@H](c4ccccc4)N3[C@@H]2c2ccc(OCCO)cc2)cc1 | 0.976
C=CCC(OC(C)=O)[C@@H]1[C@@H](N(Cc2ccc(-c3ccccc3)cc2)C(=O)Cc2ccc(OC)cc2)c2cc(OCCCO)ccc2N1C(=O)c1ccc(-c2ccccc2)cc1 (stereo partly specified) | 0.0056
Cc1ccc(S[C@]2(C(=O)NCC(C)C)CC(=O)N(C3CCCCC3)[C@@H]2c2ccc(CO)cc2I)cc1 | 1.03
COC(=O)C(CC#Cc1ccc2c(c1)[C@]1(C(=O)N2)[C@H](c2ccc(OCCO)cc2)N2[C@H](c3ccccc3)[C@H](c3ccccc3)OC(=O)[C@H]2[C@@H]1C(=O)O)C(=O)OC | 1.26
[N-]=[N+]=NCc1ccccc1C[C@@]1(C(=O)NCCN2CCOCC2)N=C(c2ccc(OCCCO)cc2)O[C@@H]1c1ccccc1CN=[N+]=[N-] | 1.21
C[C@]12C(=O)N(CCCO)[C@@H]3C(=O)N(c4ccc(Cl)cc4)CC=CC31O[C@@H]1/C=C\CCCOC(=O)C12 (stereo partly specified) | 1.13
CCCCC(O)C1C=CC2C(=O)N(Cc3ccccc3)C(=O)C2N1n1cnnc1 (stereo unspecified) | 1.08
Cc1ccccc1C(O)C1C=CC2C(=O)N(C)C(=O)C2N1Nc1ccc([N+](=O)[O-])cc1[N+](=O)[O-] (stereo unspecified) | 1.27
COCCOC(=O)N1C(=O)[C@@]2(c3cc(C#Cc4ccc(OC)cc4)ccc31)[C@H](C(=O)N1CCc3cc(OC)c(OC)cc3C1)[C@H]1C(=O)O[C@H](c3ccccc3)[C@H](c3ccccc3)N1[C@@H]2c1ccc(OCCO)cc1 | 1.16
O=c1c2ccc(Br)cc2nc(-c2ccccc2)n1Cc1cccc(O)c1 | 1.12
Cc1ccc(S[C@]2(C(=O)NCCN3CCOCC3)CC(=O)N(C3Cc4ccccc4C3)[C@@H]2c2ccc(CO)cc2)cc1 | 1.27
C=CC[C@@]1(C(=O)NCCN2CCOCC2)N=C(c2ccc(OCCCO)cc2)O[C@@H]1c1ccccc1 | 1.36
C[C@H]1NC(=O)C([C@@H](C)OCc2ccccc2)NC(=O)[C@@]23C(=O)N[C@@H](Cc4ccccc4)C2[C@H](C)[C@@]2(C)O[C@H]2C3/C=C/CC/C=C/CNC1=O (stereo partly specified) | -0.248
